# Measured values: PubChem BioAssay (Tox21)
# Where “and” joins values, the source holds several entries; their conditions need not be identical. Equal values may be shown once. Inconclusive results are not listed. Entries that show only a call come without a potency. Some compounds were tested as several samples or in several runs, with calls that do not always agree. Calls of active or inactive are those of the source. Calls come from the whole dose curve; as a rule, active = well fitted activation curve with a large enough effect in the repeat runs; inconclusive = weak or mixed curves; inactive = flat fitted curve, though single readings scatter.
# Experiment: A CellTox Green Cytotoxicity Assay to monitor cytotoxicity in HepG2 cells - 16 hour (AID 1224876); note: nearly all actives have a fitted effect of over 45% in size
# Conditions: CellTox Green fluorescence; series mostly up to 76.8 µM; cytotoxicity increase: at the top concentration
# Text: National Center for Advancing Translational Sciences [NCATS]
# NIH Chemical Genomics Center [NCGC]
# U.S. Environmental Protection Agency [EPA]
# National Institutes of Environmental Health Sciences [NIEHS]
# National Toxicology Program [NTP]
# Cell-based models are critical for drug discovery. Determining the natural cytotoxic effects resulting from test compounds is an essential research activity. A CellTox Green Cytotoxicity Assay to monitor cytotoxicity in real time of continues cell culture during 40 hours of the compound treatment was used to screen Tox21 10K library compounds in HepG2 cells. CellTox Green Cytotoxicity Assay is a nonlytic, homogeneous, biofluorescent method to measure cytotoxicity in cell culture after experimental manipulation. The assay system uses a proprietary asymmetric cyanine dye that is excluded from viable cells but preferentially stains the dead cell's DNA. […] Viable cells produce no appreciable increases in fluorescence. Therefore, the fluorescence signal produced by the binding interaction with dead cell DNA is proportional to cytotoxicity.
# The mixture of HepG2 cell suspension and reagents were dispensed at 600cells/6 ul/well in 1536-well tissue culture treated black solid bottom plates using a Multidrop dispenser. After the assay plates were incubated at a 37 C/5% CO2 incubator for 5 hours, 23 nL of compounds dissolved in DMSO, positive and negative controls was transferred to the assay plate by a pintool work station. The plates were incubated at 37 C for 40 hours. The fluorescence intensity were measured at 0h, 8h, 16h, 24h, 32h and 40h time points using ViewLux plate reader during compound treatment.
# Potency is the fitted concentration of half-maximal effect.
SMILES,Potency,cytotoxicity increase
NC1CCCCC1N (stereo not given),inactive,–
CC(=O)OC[C@H]1O[C@@](COC(C)=O)(O[C@H]2O[C@H](COC(C)=O)[C@@H](OC(C)=O)[C@H](OC(C)=O)[C@H]2OC(C)=O)[C@@H](OC(C)=O)[C@@H]1OC(C)=O,inactive,–
CC1(C)C(=O)N(Cl)C(=O)N1Cl,inactive,–
CCOC(=O)CC(=O)OCC,inactive,–
CC/C(C)=N/O,inactive,–
O=C(Cl)c1ccc(C(=O)Cl)cc1,inactive,–
CC(=O)OCCC(C)C,inactive,–
CC(=O)Nc1ccc(CC(=O)O)cc1,inactive,–
CC(C)(C)NC[C@H](O)COc1nsnc1N1CCOCC1,inactive,–
O=C(NCC1CCCCN1)c1cc(OCC(F)(F)F)ccc1OCC(F)(F)F (stereo not given),inactive,–
Cc1ccc([N+](=O)[O-])cc1N,inactive,–
CC(=O)OCc1ccc2c(c1)OCO2,inactive,–
OCCOCCOCCOCCOCCO,inactive,–
NCCNCCNCCN,inactive,–
C=CC(=O)NCOCCCC,inactive,–
Nc1nc(N)c2nc(-c3ccccc3)c(N)nc2n1,inactive,–
O=Cc1ccc(CO)o1,–,-4.5% (inactive)
O=C(O)C1=NN(c2ccc(S(=O)(=O)O)cc2)C(=O)C1,inactive,–
Cc1ncc(CO)c(CO)c1O,inactive,–
CCc1cccc(O)c1,inactive,–

SMILES,Potency,cytotoxicity increase
CCCCCCCCCCCC(=O)N(C)CC(=O)O,inactive,–
CC(=O)CC(=O)N(C)C,inactive,–
CCCCC(CC)COC(=O)c1ccc(C(=O)OCC(CC)CCCC)cc1 (stereo not given),inactive,–
CCCCC(=O)O,inactive,–
O=C1O[C@H]([C@H](O)CO)C(O)=C1O,inactive,–
Cc1nnc(NS(=O)(=O)c2ccc(N)cc2)s1,inactive,–
CCCCCCCCO,inactive,–
NC(=O)c1ncn([C@@H]2O[C@H](CO)[C@@H](O)[C@H]2O)n1,inactive,–
O=C(c1ccccc1)c1ccc(O)c(O)c1O,inactive,–
CC(=O)C(C)C,inactive,–
CC(CN1c2ccccc2Sc2ccccc21)N(C)C (stereo not given),inactive and 43.6 µM (active),–
Cc1ccc(C)c(S(=O)(=O)O)c1,inactive,–
COC(=O)CCCCC(=O)OC,inactive,–
O=C1OC(=O)c2c(Cl)c(Cl)c(Cl)c(Cl)c21,inactive,–
CC(C)=CCC/C(C)=C/C=O,inactive,–
COc1ccccc1[N+](=O)[O-],inactive,–
CCCCCC(C)=O,inactive,–
C=CC(C)(C)C,inactive,–
O=C(O)Cc1c[nH]c2ccccc12,inactive,–
Cc1ccc(Cl)cc1,inactive,–
